The record followed here is PubChem BioAssay (Tox21).

Experiment [1] is described as follows: qHTS assay for small molecules that induce genotoxicity in human embryonic kidney cells expressing luciferase-tagged ATAD5 (AID 651632). Also: nearly all actives have a fitted effect of over 15% in size. The gist of the method: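 HEK293T cells carrying luciferase-tagged ATAD5 were given compound or DMSO vehicle and incubated 16 hr at 37C, 5% CO2. Luciferase activity was read after 30 min at room temperature with Amplite; a rise signals genotoxic stress.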
A general note: Quantitative high-throughput screening tests each substance at several concentrations.

Experiment [2] in a line: qHTS assay for small molecule agonists of the p53 signaling pathway - cell viability (AID 651633; calls by dose curve;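 also: p53RE-bla HCT reporter cells with a stable beta-lactamase p53 reporter; nearly all actives have a fitted effect of over 30% in size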). The procedure, abridged:
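Viability counter-read: CellTiter-Glo luminescence (30 min, room temperature) in the same p53RE-bla plates. These plates had been exposed to compounds for 16 h at 37 C.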

Experiment [3] is described as follows: qHTS assay for small molecules that induce genotoxicity in human embryonic kidney cells expressing luciferase-tagged ATAD5 - cell viability (AID 651634; calls by dose curve; also: nearly all actives have a fitted effect of over 25% in size). The gist of the method:
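HEK293T cells carrying luciferase-tagged ATAD5, 2,000 cells/well, exposed to compound for 15.5 hr at 37C. Viability read as live-cell protease activity by CellTiter-Fluor fluorescence after 30 min at 37C.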

The nature of experiment [4]: qHTS assay for small molecule disruptors of the mitochondrial membrane potential - cell viability (AID 720634; calls by dose curve; also: nearly all actives have a fitted effect of over 20% in size; also: potency is read from the fitted curve at half-maximal effect). The procedure, abridged: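 HepG2 cells, 2,000 per well, attached overnight, then treated 1 hr at 37 C, 5% CO2. Viability read as ATP by CellTiter-Glo luminescence after 30 min at room temperature. Read in the same wells as the m-MPI membrane-potential dye assay.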

The nature of experiment [5]: qHTS assay to test for compound auto fluorescence at 590 nm (red) in HepG2 cells (AID 720674). The procedure, abridged:
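Red autofluorescence (Ex/Em 540/590 nm, Rose Bengal sodium equivalents) was measured in HepG2 cells, 2,000 per well in MEM plus 10% FBS, plated overnight at 37 C. Readings were taken 1 hr after adding 23 nL compound or DMSO, at 37 C and 5% CO2.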

The nature of experiment [6]: qHTS assay to test for compound auto fluorescence at 535 nm (green) in HepG2 cells (AID 720675).
The nature of experiment [7]: qHTS assay to test for compound auto fluorescence at 460 nm (blue) in HEK293 cells (AID 720678). The procedure, abridged: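 Triamterene serves as the blue fluorophore standard. Compound signal at 405/460 nm is read in HEK293 wells (2,000 cells, 10% dialyzed FBS) after overnight treatment at 37C.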
Experiment [8] can be described thus: qHTS assay to test for compound auto fluorescence at 590 nm (red) in HEK293 cells (AID 720679). The gist of the method:
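We plated HEK293 cells in 10% dialyzed FBS medium, let them adhere for 4-5 hr, then added 23 nL compound. Overnight at 37C and 5% CO2 preceded fluorescence measurement at 540/590nm.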

A short description of experiment [9]: qHTS assay to test for compound auto fluorescence at 535 nm (green) in HEK293 cells (AID 720680).
The nature of experiment [10]: qHTS assay to test for compound auto fluorescence at 460 nm (blue) in HEK293 cell free culture (AID 720681). The gist of the method:
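Blue fluorescence (Ex 405/Em 460 nm, triamterene-equivalent) was read immediately after pin transfer of compound or DMSO into medium (DMEM, 10% FBS) without cells.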

Experiment [11] in a line: qHTS assay to test for compound auto fluorescence at 535 nm (green) in HEK293 cell free culture (AID 720682). The gist of the method:
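Steps: dispense DMEM/10% FBS into empty wells; pin in compound or DMSO; measure fluorescence at 485/535 nm. Values are fluorescein equivalents.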

The nature of experiment [12]: qHTS assay to test for compound auto fluorescence at 590 nm (red) in HEK293 cell free culture (AID 720683). The procedure, abridged: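 Red-channel autofluorescence of compounds in culture medium (DMEM, 10% FBS), no cells, measured at 540/590 nm. Rose Bengal sodium is the reference fluorophore for equivalence.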
Experiment [13] in a line: qHTS assay to test for compound auto fluorescence at 590 nm (red) in HepG2 cell free culture (AID 720684). The gist of the method:
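Steps: dispense MEM/10% FBS medium, no cells; pin compound or DMSO vehicle; read red channel, Ex/Em 540/590 nm. Output given as Rose Bengal sodium equivalents.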

Experiment [14] is described as follows: qHTS assay to test for compound auto fluorescence at 460 nm (blue) in HepG2 cell free culture (AID 720685). The procedure, abridged:
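Compound (23 nL) or DMSO pinned into cell-free MEM with 10% FBS; blue fluorescence read at 405/460 nm excitation/emission, expressed as auto-fluorescence equivalency to triamterene.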

Experiment [15] in a line: qHTS assay to test for compound auto fluorescence at 535 nm (green) in HepG2 cell free culture (AID 720686).
Experiment [16] in a line: qHTS assay to test for compound auto fluorescence at 460 nm (blue) in HepG2 cells (AID 720687). The procedure, abridged:
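Blue-channel autofluorescence (Ex/Em 405/460 nm, triamterene-equivalent) was measured after 1 hr compound exposure at 37 C, 5% CO2. Cells were HepG2, plated overnight at 37 C in MEM plus 10% FBS.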

Experiment [17] can be described thus: qHTS assay for small molecule agonists of the p53 signaling pathway (AID 651631; calls by dose curve; also: nearly all actives have a fitted effect of over 15% in size; also: potency is read from the fitted curve at half-maximal effect). The procedure, abridged: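 HCT-116 p53RE-bla reporter line, 16 h compound treatment at 37 °C, then fluorescence after 2 h with B/G FRET substrate.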
Experiment [18] can be described thus: qHTS assay for small molecule disruptors of the mitochondrial membrane potential (AID 720635). Also: potency is read from the fitted curve at half-maximal effect. The procedure, abridged: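 Mitochondrial membrane potential tracked with Mito-MPS dye, red aggregates (ex 540/em 590 nm) against green monomers (ex 490/em 535 nm). Compound treatment 1 hr at 37C, dye 30 min in HepG2.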
The target in experiment [19] is Glucocorticoid receptor (Homo sapiens) (UniProt P04150). Put plainly: qHTS assay to identify small molecule agonists of the glucocorticoid receptor (GR) signaling pathway (AID 720691; active = well fitted activation curve with a large enough effect in the signal ratio in the repeat runs, not every such curve was filed as active; inconclusive = weak or mixed curves, or effect the other way; inactive = no such curve, though single readings can be large or run the other way; the % refers to the signal ratio). Conditions: GR-bla HeLa, beta-lactamase reporter ratio, 18 h; activation: at 62.4 µM (top of the series) unless noted. The gist of the method: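 GR-bla HeLa cells carrying a GRE-driven beta-lactamase reporter, exposed to compounds for 18 h at 37 C. Reporter activation read as fluorescence after 2 h with LiveBLAzer B/G FRET substrate at room temperature.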

For experiment [20] the target is unchanged. As to the kind of experiment: qHTS assay to identify small molecule antagonists of the glucocorticoid receptor (GR) signaling pathway (AID 720692; active = well fitted inhibition curve with a large enough effect in the signal ratio in the repeat runs, not every such curve was filed as active; inconclusive = weak or mixed curves, or effect the other way; inactive = no such curve, though single readings can be large or run the other way; the % refers to the signal ratio). The gist of the method: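 GR-bla HeLa cells carrying a GRE-driven beta-lactamase reporter received compound after 4 h plating, then dexamethasone (5 nM final). After 18 h at 37C, the FRET substrate was loaded for 2 h at room temperature and fluorescence read.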

Molecules are shown by their SMILES. Values without a mark were called inactive. Calls of active or inactive are those of the source. Unless noted, calls follow the shape of the dose curve; as a rule, active = well fitted curve in the direction sought with a large enough effect in the repeat runs; inconclusive = weak or mixed curves; inactive = no such curve, though single readings can be large; an effect the other way counts as inactive or inconclusive.
% is scaled to controls: 0 for no effect and ±100 for the full control effect.

Sequence of Glucocorticoid receptor (Homo sapiens) (P04150 whole entry, looked up): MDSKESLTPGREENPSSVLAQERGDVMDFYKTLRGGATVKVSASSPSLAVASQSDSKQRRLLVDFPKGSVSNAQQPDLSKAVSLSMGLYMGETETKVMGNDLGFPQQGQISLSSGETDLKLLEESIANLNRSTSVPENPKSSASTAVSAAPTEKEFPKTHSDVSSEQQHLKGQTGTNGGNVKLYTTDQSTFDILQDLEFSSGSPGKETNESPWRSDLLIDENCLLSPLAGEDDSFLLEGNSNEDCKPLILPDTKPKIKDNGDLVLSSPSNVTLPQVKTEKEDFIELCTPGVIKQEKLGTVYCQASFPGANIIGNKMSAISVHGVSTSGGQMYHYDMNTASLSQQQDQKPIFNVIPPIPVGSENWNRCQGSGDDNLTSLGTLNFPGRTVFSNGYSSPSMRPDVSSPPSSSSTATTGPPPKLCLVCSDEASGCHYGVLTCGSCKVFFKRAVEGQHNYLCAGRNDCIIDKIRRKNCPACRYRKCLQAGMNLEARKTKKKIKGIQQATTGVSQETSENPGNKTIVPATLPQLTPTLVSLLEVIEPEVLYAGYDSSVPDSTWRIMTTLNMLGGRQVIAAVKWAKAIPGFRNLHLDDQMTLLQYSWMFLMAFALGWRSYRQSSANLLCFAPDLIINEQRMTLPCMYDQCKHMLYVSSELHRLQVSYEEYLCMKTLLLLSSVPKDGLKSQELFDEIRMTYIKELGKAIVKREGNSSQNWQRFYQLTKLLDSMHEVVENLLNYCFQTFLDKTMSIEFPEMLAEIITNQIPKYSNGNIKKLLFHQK

For `CCCCCCCCCCCCCCCCOS(=O)(=O)O`, the Potency result in experiment [1], in experiment [2], in experiment [3], in experiment [4], in experiment [5] and in experiment [6] was “inactive” each time. Moreover, the Potency entry in experiment [8], in experiment [12], in [13] and in experiment [15] was “inactive” each time. The call in [7], in experiment [9], in experiment [10], in experiment [11], in experiment [14] and in experiment [16] was inactive.

For `COc1ccc(S(=O)(=O)N2C(=O)[C@@](c3ccccc3OC)(N3C[C@H](O)C[C@H]3C(=O)N(C)C)c3cc(Cl)ccc32)c(OC)c1`, the Potency result in [17], in [1], in experiment [18], in experiment [5], in [8] and in [12] was “inactive” throughout. Also, the Potency result in experiment [13], in experiment [15] and in experiment [19] was “inactive” each time. The result in experiment [7], in [9], in experiment [10], in experiment [11], in [14] and in experiment [16] was inactive.

With `COc1ccc(-c2nc3ccc(C4=NNC(=O)CC4C)cc3[nH]2)cc1` (stereo not drawn), the Potency in experiment [17] is 11.9 µM (active). Besides, the Potency entry in experiment [2], in [4], in experiment [5], in [6], in experiment [8] and in experiment [12] was “inactive” in each case. Further, the Potency entry in [13], in experiment [15] and in experiment [19] was “inactive” each time. The compound was classed as inactive in [7], in experiment [9], in [11], in experiment [14] and in [16].

In the case of `CCC(CC)Nc1ccc(C)c(C)c1`, the Potency result in experiment [1], in experiment [2], in experiment [3], in [4], in [5] and in [6] was “inactive” throughout. The Potency entry in [8], in experiment [12], in [13] and in experiment [15] was “inactive” in each case. Also, the call in [7], in experiment [9], in experiment [10], in [11] and in [16] was inactive.

With `Brc1c2ccccc2cc2ccccc12`, the Potency result in [1], in [2], in [3], in [5], in experiment [6] and in experiment [12] was “inactive” throughout. In addition, the Potency entry in experiment [13] and in [15] was “inactive” in each case. Further, the Potency in experiment [4] is 55 µM (active); in experiment [18], 30.9 µM (active). For the same compound, the result in [7], in experiment [9], in experiment [10], in [11], in [14] and in [16] was inactive. Besides, the activation in [19] is 9.34% [inconclusive] [at 79.2 µM] (active).

For the compound `Cc1cc(N)c2cc(NC(=O)Nc3ccc4nc(C)cc(N)c4c3)ccc2n1`, the Potency result in experiment [17], in [3], in experiment [4], in [6], in experiment [8] and in [12] was “inactive” each time. Moreover, the Potency result in experiment [13] and in experiment [15] was “inactive” each time. Moreover, the Potency in experiment [18] was 22.1 µM (active). Further, the compound was classed as inactive in [7], in experiment [9], in experiment [10], in [11], in experiment [14] and in [16].

As for `CC[N+](C)(CC)CCOC(=O)C(O)(c1ccccc1)C1CCCCC1` (stereo not drawn), the Potency entry in [1], in experiment [2], in experiment [3], in experiment [4], in [18] and in [5] was “inactive” in each case. The Potency entry in [6], in experiment [8], in experiment [12], in experiment [13], in experiment [15] and in experiment [19] was “inactive” in each case. Also, in experiment [20], the Potency entry is “inactive”. For the same compound, the outcome in experiment [7], in [9], in experiment [10], in [11], in [14] and in experiment [16] was inactive.

For the compound `CCN(CC)CCOC(=O)C(Cc1cccc2ccccc12)CC1CCCO1` (stereo not drawn), the Potency entry in [1], in experiment [2], in [3] and in [4] was “inactive” each time. Besides, the fluorescence, relative to Rose Bengal in [5] is -0.202% [at 18.6 µM]. Further, the fluorescence, % of fluorescein control is 0.0388% [at 18.6 µM] in experiment [6] and 0.0151% [at 18.6 µM] in experiment [15]. Further, the fluorescence, % of triamterene in [7] is 0.0425% [at 18.6 µM]. Moreover, the fluorescence, % of fluorescent control is 0.195% [at 18.6 µM] in [8]; 0.0375% [at 18.6 µM] in experiment [10]; 0.0006% [at 18.6 µM] in experiment [12]; -0.0194% [at 18.6 µM] in [14]; -0.147% [at 18.6 µM] in experiment [16]. Moreover, the fluorescence, % of fluorescein in experiment [9] was 0.0124% [at 18.6 µM]. In addition, in experiment [11], the activity change was -0.0273% [at 18.6 µM]. The fluorescence, % of Rose Bengal in experiment [13] was 0.633% [at 18.6 µM].
